Test results published in PubChem BioAssay (NCI).
This is part of a sample that, as a whole, favours compounds with a hit. Of some 83,000 tested, about 20% had one in any assay.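 The test compound was applied at a single concentration to cells in 96-well plates for 48 hours, and percent growth was recorded.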 Values without a mark were called inactive. Active and inactive are the calls of the source. The calls were made as follows: active = growth percent below 10; inactive = the rest.

Legend:
Assay in all cases: NCI-60 one-dose screen, 48 h (100 = growth as untreated, 0 = no growth, -100 = all killed)
Conditions in all cases: 10 µM unless noted
[1] = test system: SK-MEL-2 melanoma
[2] = test system: EKVX NSCLC
[3] = test system: SN12C renal
[4] = test system: UO-31 renal
[5] = test system: ACHN renal
[6] = test system: CAKI-1 renal
[7] = test system: A498 renal
[8] = test system: CCRF-CEM leukemia
[9] = test system: MOLT-4 leukemia

Row | Structure (SMILES) | growth [1] | growth [2] | growth [3] | growth [4] | growth [5] | growth [6] | growth [7] | growth [8] | growth [9]
1 | COC(=O)CC1=C(c2ccc([N+](=O)[O-])cc2)CCC1=O | 103% | 94.5% | 103% | 80.5% | 102% | 99.8% | 69.5% | 95.3% | 104%
2 | O[N+]1=CC=CCC1=S.On1ccccc1=S.[Zn] | -67.8% (active) | -84.4% (active) | -82.4% (active) | -97.9% (active) | -91.2% (active) | -85.6% (active) | -83.4% (active) | -34.5% (active) | -36.1% (active)
3 | c1ccc(-c2nc(Nc3nccnn3)c3ccccc3n2)cc1 | 112% | 88.4% | 96.7% | 89.8% | 103% | 84.9% |  | 93.2% | 100%
4 | O=C1NCCc2c1noc2-c1ccccc1 | 101% | 97.8% | 109% | 88.2% | 106% |  | 105% | 109% | 97.5%
5 | NC(=NCCCCCCN=C(N)/N=C(\N)Nc1ccc(Cl)cc1)/N=C(\N)Nc1ccc(Cl)cc1 | -31.8% (active) | 23.9% | 5.89% (active) | 46.6% | 20.5% | 10.3% | 11.1% | 12.5% | 21.2%
6 | Cc1ccc(-c2csc(N)n2)cc1 | 107% | 104% | 96% | 88.6% | 97.7% | 99.2% |  | 92% | 90.3%
7 | C#C[C@]1(O)CCC2C3CCc4cc(O)ccc4C3CC[C@@]21C (some centres undefined) | 18.5% | 31.6% | 52.3% | 55.7% | 60.4% | 45.3% | 49.2% | 39% | 23.4%
8 | CN1CCC[C@@H]1CCO[C@](C)(c1ccccc1)c1ccc(Cl)cc1 | 90.4% | 69.3% | 66.5% | 36.9% | 65.9% | 71% | 88.1% | 65.2% | 67.7%
9 | COc1ccc2nc(NC(=O)CN3CCn4c(nnc4C(F)(F)F)C3)sc2c1 | 106% | 73.1% | 92.2% | 80.6% | 90.7% | 77.7% |  | 86.5% | 95.8%
10 | COc1ccc(-c2cc(-c3nnc(SCC(=O)Nc4ccc(C(C)=O)cc4)n3-c3ccccc3)c3ccccc3n2)cc1OC | 97.9% | 97.7% | 110% | 85.3% | 108% |  | 114% | 104% | 107%
11 | OCc1n(Cc2ccc3ccccc3c2)cc[n+]1Cc1ccc2ccccc2c1 | 67.7% | 83.3% | 41.7% | 83.5% | 109% |  | 72.7% | 34.2% | 47.5%
12 | COCCCNS(=O)(=O)c1ncnc2nc[nH]c12 | 147% | 101% | 114% | 96.9% | 118% | 101% | 87% | 101% | 102%
13 | Cc1onc(-c2ccccc2Cl)c1C(=O)N[C@@H]1C(=O)N2[C@@H]1SC(C)(C)[C@@H]2C(=O)O | 110% | 104% | 103% | 80.4% | 104% | 96.6% | 114% | 96.6% | 90.5%
14 | O=C(O)CCC(=O)OC[C@@H](NC(=O)C(Cl)Cl)[C@H](O)c1ccc([N+](=O)[O-])cc1 | 105% | 106% | 92.9% | 72% | 88.1% | 89.6% |  | 89.7% | 90.7%
